Structures can show the parent of a compound that is named as a salt. ± gives the standard deviation of the averaged measurements. In all, about 2,000 compounds were measured (“relative cell viability vs DMSO, compound + 0.2 uM CuET”: median about 1, lowest 2% from about 0.25 on). The sample holds the lowest values, similar compounds and a random draw of the others, so the mix is not that of the screen.

This assay relates to TE10. The assay is described as follows: relative cell viability vs DMSO, compound + 0.2 uM CuET (fraction); TE10 is an esophageal squamous carcinoma line; higher = less cytotoxic. Conditions: 2 µM; co-treatment: CuET (bis(diethyldithiocarbamate)copper) 0.2 uM; 48 h. On the procedure: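 TE10 ESCC cells (1,000/well, 384-well plates) were treated with Selleck bioactive library compounds at 2 uM combined with 0.2 uM CuET (copper diethyldithiocarbamate) for 48 h. Viability was read by CellTiter-Glo and expressed relative to DMSO wells. Two technical replicates (A, B).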
`CNCc1ccc(-c2[nH]c3cc(F)cc4c3c2CCNC4=O)cc1`: the relative cell viability worked out at 1.3 ± 0.098.
Regarding `C=C(C)[C@@H]1CC[C@]2(C(=O)O)CC[C@]3(C)[C@H](CC[C@@H]4[C@@]5(C)CC[C@H](O)C(C)(C)[C@@H]5CC[C@]43C)[C@@H]12` [Betulinic acid], the relative cell viability turned out to be 0.945 ± 0.13.
Then `O=[N+]([O-])c1ccc2c(c1)S(=O)(=O)C=C2` [Stattic], with 0.204 ± 0.018.
The figure for `CS(=O)(=O)Nc1ccc([N+](=O)[O-])cc1Oc1ccccc1` [Nimesulide] is 1.08 ± 0.044.
Turning to `CC(C)=CCCC(C)(OC1OC(COC2OCC(O)C(O)C2O)C(O)C(O)C1O)C1CCC2(C)C1C(O)CC1C3(C)CCC(OC4OC(CO)C(O)C(O)C4O)C(C)(C)C3CCC12C` (centres undefined) [Gynostemma Extract], the relative cell viability is 1.04 ± 0.076.
`COC(=O)CCSCc1ccc(-c2onc(C)c2NC(=O)OC(C)c2ccccc2Cl)cc1` (centres undefined): the relative cell viability was found to be 0.919 ± 0.024.
For `CCCCN1CCCCC1C(=O)Nc1c(C)cccc1C` (centres undefined) [Bupivacaine HCl], the relative cell viability is 1.03 ± 0.16.
Turning to `CCN=C1N[C@@H]2[C@@H](O)[C@H](O)[C@@H](CO)O[C@@H]2S1` [Thiamet G], the relative cell viability was found to be 1.16 ± 0.065.
With `Cn1cc(CNCC2CCN(c3ncc(C(=O)NO)cn3)CC2)c2ccccc21`, the relative cell viability stood at 0.171 ± 0.017.
Take `COc1cc(C(=O)NS(=O)(=O)c2ccccc2C)ccc1Cc1cn(C)c2ccc(NC(=O)OC3CCCC3)cc12` [Zafirlukast]: the relative cell viability was 1.08 ± 0.019.
Turning to `CN1CCc2c(c3ccccc3n2Cc2ccc(C(=O)NO)cc2)C1` [Tubastatin A HCl], the relative cell viability is 0.979 ± 0.011.
As for `CN1CCc2c(c3ccccc3n2Cc2ccc(C(=O)NO)cc2)C1` [Tubastatin A], the relative cell viability came out at 1.375 ± 0.0024.
Consider `CCCCCCCCCCCCCCCC(=O)OCC(O)C1OC(=O)C(O)=C1O` [L-Ascorbyl 6-palmitate], for which the relative cell viability was determined as 1.02 ± 0.04.
Turning to `C[C@@H]1[C@H](O)[C@@H](C)/C=C/C=C/C=C/C=C/C=C/C=C/C=C/[C@H](O[C@@H]2O[C@H](C)[C@@H](O)[C@H](N)[C@@H]2O)C[C@@H]2O[C@](O)(C[C@@H](O)C[C@@H](O)[C@H](O)CC[C@@H](O)C[C@@H](O)CC(=O)O[C@H]1C)C[C@H](O)[C@H]2C(=O)O` [Amphotericin B], the relative cell viability came out at 1.13 ± 0.11.
Regarding `COc1c/c(=C2\C=c3ccccc3=N2)[nH]/c1=C\c1[nH]c(C)cc1C` [Obatoclax Mesylate (GX15-070)], the relative cell viability turned out to be 0.354 ± 0.035.
Then `Brc1ccc(C2CN3CCSC3=N2)cc1` (single isomer, unassigned; (-)) [(-)-p-Bromotetramisole Oxalate], with 1.33 ± 0.11; and `Cc1cc(=O)oc2c(C=O)c(O)ccc12`, with 1.24 ± 0.086.
`O=C(O)c1ccccc1` [Benzoic Acid]: the relative cell viability stood at 1.1 ± 0.072.
On to `CN(NC(=O)CC(=O)NN(C)C(=S)c1ccccc1)C(=S)c1ccccc1` [Elesclomol (STA-4783)], for which the relative cell viability was determined as 0.0573 ± 0.0087.
Regarding `O=C(O)CCNC(=O)c1ccccc1` [Betamipron], the relative cell viability was 1.014 ± 0.0048.
Take `O=C(Nc1ccc2c(O)cc(S(=O)(=O)O)cc2c1)Nc1ccc2c(O)cc(S(=O)(=O)O)cc2c1`: the relative cell viability came to 1.04 ± 0.058.
Consider `COc1ccc(Oc2cc(C)c(-c3csc(NC(=O)c4ccncc4)n3)c(C)c2)cc1`, for which the relative cell viability turned out to be 0.89 ± 0.15.
Take `O=C(/C=C/c1ccc(O)c(O)c1)O[C@@H]1C[C@](O)(C(=O)O)C[C@@H](O)[C@H]1O` [Chlorogenic Acid]: the relative cell viability was 1.1 ± 0.11.
Then `CC1(C)S[C@@H]2[C@H](NC(=O)[C@H](N)c3ccc(O)cc3)C(=O)N2[C@H]1C(=O)O` [Amoxicillin Sodium], with 1.06 ± 0.069.
The figure for `CC1(C)S[C@@H]2[C@H](NC(=O)[C@H](N)c3ccc(O)cc3)C(=O)N2[C@H]1C(=O)O` [Amoxicillin] is 0.42 ± 0.49; for `C=CC(=O)Nc1cccc(Nc2nc(Nc3ccc(OCCOC)cc3)ncc2F)c1` it is 0.892 ± 0.11.
Consider `O=S(=O)(c1ccccc1)N(CC(F)(F)F)c1ccc(C(O)(C(F)(F)F)C(F)(F)F)cc1`, for which the relative cell viability is 1 ± 0.084.
In the case of `CC(C)(O)C1CCC(C)(C2C(O)CC3(C)C4CC(OC5OC(CO)C(O)C(O)C5O)C5C(C)(C)C(OC6OCC(O)C(O)C6O)CCC56CC46CCC23C)O1` (centres undefined) [Astragaloside A], the relative cell viability turned out to be 1.15 ± 0.069.
Then `O=C(/C=C/c1ccc(CN(CCO)CCc2c[nH]c3ccccc23)cc1)NO` [LAQ824 (Dacinostat)], with 0.145 ± 0.0072.
With `O=C(O)CCCc1c[nH]c2ccccc12` [3-Indolebutyric acid (IBA)], the relative cell viability was found to be 1.12 ± 0.072.
As to `OCc1c[nH]c2ccccc12` [Indole-3-carbinol], the relative cell viability was determined as 1.1 ± 0.11.
For `CC1(C)CCCC2(C)C1CCC1(C)OC(=O)CC12` (centres undefined) [Sclareolide], the relative cell viability came to 1.05 ± 0.085.
Regarding `O=S(=O)(NCCNCC=Cc1ccc(Br)cc1)c1cccc2cnccc12`, the relative cell viability stood at 1.12 ± 0.058.
The figure for `CCN(CC)C(=S)SSC(=S)N(CC)CC` [Disulfiram] is 0.0338 ± 0.0054; for `Cn1cc(-c2[nH]c3cc(NC(=O)[C@H](N)C4CCCCC4)cc4c3c2C=NNC4=O)cn1` it is 0.702 ± 0.016; for `NC(=O)C1CCCc2c1[nH]c1ccc(Cl)cc21` (centres undefined) [EX 527 (Selisistat)] it is 1.15 ± 0.033.
For the molecule `CC(C)c1cc2c(N3CCN(C4=NCC(C)(C)S4)CC3)ncnc2s1` [MI-3 (Menin-MLL Inhibitor)], the relative cell viability turned out to be 0.972 ± 0.023.
For `CC1(C)CCC2=C(O1)c1ccccc1C(=O)C2=O` [Beta-Lapachone], the relative cell viability came out at 0.246 ± 0.051.
The figure for `CC1=CC(=O)c2ccccc2C1=O` [Menadione] is 0.671 ± 0.13.
On to `C=CC(=O)Nc1cc(Nc2nccc(-c3c[nH]c4ccccc34)n2)c(OC)cc1N(C)CCN(C)C`, for which the relative cell viability was determined as 0.476 ± 0.0093.
Regarding `Cc1ccc(-n2[nH]c(C)c(N=Nc3cccc(-c4cccc(C(=O)O)c4)c3O)c2=O)cc1C` [Eltrombopag Olamine], the relative cell viability stood at 1.145 ± 0.0091.
`Cc1ccc(-n2[nH]c(C)c(N=Nc3cccc(-c4cccc(C(=O)O)c4)c3O)c2=O)cc1C` [Eltrombopag]: the relative cell viability was 1.04 ± 0.1.
Take `OC(CC1c2ccccc2-c2cncn21)C1CCCCC1` (centres undefined): the relative cell viability stood at 1.13 ± 0.055.
As for `C#Cc1cccc(Nc2ncnc3cc(OC)c(OCCCCCCC(=O)NO)cc23)c1`, the relative cell viability turned out to be 0.182 ± 0.024.
For the molecule `C#Cc1cccc(Nc2ncnc3cc(OCCOC)c(OCCOC)cc23)c1` [Erlotinib], the relative cell viability was determined as 0.996 ± 0.091.
`C#Cc1cccc(Nc2ncnc3cc(OCCOC)c(OCCOC)cc23)c1` [Erlotinib HCl (OSI-744)]: the relative cell viability came to 1.18 ± 0.1.
As for `C#Cc1cccc(Nc2ncnc3cc(OCCOC)c(OCCO)cc23)c1`, the relative cell viability came out at 1.02 ± 0.013.
Turning to `CN(C)C(=O)c1ccc(S(=O)(=O)c2ccc(NC(=O)C(C)(O)C(F)(F)F)c(Cl)c2)cc1` (centres undefined), the relative cell viability is 1.2 ± 0.14.
As for `CCc1cnn2c(NCc3ccc[n+]([O-])c3)cc(N3CCCC[C@H]3CCO)nc12`, the relative cell viability was found to be 0.842 ± 0.12.
